Where “and” joins values, the source holds several entries; their conditions need not be identical. Equal values may be shown once. Where a structure was tested more than once in an assay, its records may differ in their call. Calls of active or inactive are those of the source. Rule for the calls: active = hit-call score of the fitted dose curve at least 0.9, where 1 is the maximum; inactive = score below 0.9.
How the values were obtained:
Details in all cases: mRNA level, 48 h; actives raise or lower the signal
[1] = read-out: Cytochrome P450 (CYP2B6), CYP2B6 (gene 1555); assay: LTEA_HepaRG_CYP2B6: Life Technologies and Expression Analysis (LTEA) Assay for Cytochrome P450 (CYP2B6) using HepaRG (AID 2283481)
In short: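 Differentiated human HepaRG cells in serum-free induction medium, dosed in duplicate for 48 h over 8 half-log concentrations topping at 100 uM (0.5% DMSO). CYP2B6 mRNA measured by TaqMan qRT-PCR, normalized to ACTB, GAPDH, POLR2A; bidirectional fit versus DMSO.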

[2] = read-out: Cytochrome P450 2C19 (Homo sapiens) (UniProt P33261); assay: LTEA_HepaRG_CYP2C19: Life Technologies and Expression Analysis (LTEA) Assay for CYP2C19 using HepaRG (AID 2283482)
In short: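 Differentiated HepaRG cells in serum-free induction medium exposed 48 h in duplicate, 8 concentrations from 100 uM by half-log steps in 0.5% DMSO. CYP2C19 mRNA measured by TaqMan qRT-PCR, normalized to ACTB, GAPDH, POLR2A. Bidirectional fit versus DMSO.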

[3] = read-out: CYP2C8 (gene 1558); assay: LTEA_HepaRG_CYP2C8: Life Technologies and Expression Analysis (LTEA) Assay for CYP2C8 using HepaRG (AID 2283483)
In short: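 Differentiated HepaRG cells in serum-free induction medium exposed 48 h in duplicate to 8 half-log concentrations from 100 uM in 0.5% DMSO. CYP2C8 mRNA by qRT-PCR normalized to ACTB, GAPDH, POLR2A; bidirectional fit versus DMSO.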

[4] = read-out: CYP2C9 (gene 1559); assay: LTEA_HepaRG_CYP2C9: Life Technologies and Expression Analysis (LTEA) Assay for CYP2C9 using HepaRG (AID 2283484)
In short: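 Differentiated human HepaRG cells in serum-free induction medium were exposed 48 h to chemicals in 8-point half-log series from 100 uM (0.5% DMSO), in duplicate. CYP2C9 mRNA was measured by qRT-PCR, normalized to ACTB/GAPDH/POLR2A, with bidirectional fitting versus DMSO.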

[5] = read-out: CYP2E1 (gene 1571); assay: LTEA_HepaRG_CYP2E1: Life Technologies and Expression Analysis (LTEA) Assay for CYP2E1 using HepaRG (AID 2283485)
In short: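 HepaRG cells in serum-free induction medium exposed 48 h to test chemicals, 8 half-log concentrations up to 100 uM in 0.5% DMSO, duplicate. CYP2E1 mRNA by qRT-PCR, normalized to ACTB, GAPDH, POLR2A; bidirectional fit versus DMSO.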

[6] = read-out: CYP4A11 (gene 1579); assay: LTEA_HepaRG_CYP4A11: Life Technologies and Expression Analysis (LTEA) Assay for CYP4A11 using HepaRG (AID 2283486)
In short: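 Differentiated HepaRG cells, 48 h after plating, exposed in duplicate for 48 h to 8 half-log concentrations up to 100 uM in 0.5% DMSO in serum-free induction medium. CYP4A11 mRNA measured by TaqMan qRT-PCR, normalized to ACTB, GAPDH and POLR2A.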

[7] = read-out: Cytochrome P450 3A4 (Homo sapiens) (UniProt P08684); assay: LTEA_HepaRG_CYP3A4: Life Technologies and Expression Analysis (LTEA) Assay for CYP3A4 using HepaRG (AID 2283487)
In short: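 In a human hepatic line (HepaRG), duplicate wells were treated 48 h with up to 100 uM chemical in half-log dilutions. Endpoint: CYP3A4 mRNA induction or loss relative to 0.5% DMSO vehicle, by qRT-PCR.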

[8] = read-out: DNA damage-inducible transcript 3 (DDIT3), DDIT3 (gene 1649); assay: LTEA_HepaRG_DDIT3: Life Technologies and Expression Analysis (LTEA) Assay for DNA damage-inducible transcript 3 (DDIT3) using HepaRG (AID 2283488)
In short: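 Differentiated human HepaRG cells in serum-free induction medium were exposed in duplicate for 48 h to 8 concentrations (top 100 uM, half-log steps, 0.5% DMSO). DDIT3 mRNA measured by TaqMan qRT-PCR, normalized to ACTB/GAPDH/POLR2A; bidirectional fit versus DMSO.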

[9] = read-out: Pro-epidermal growth factor (Homo sapiens) (UniProt P01133); assay: LTEA_HepaRG_EGF: Life Technologies and Expression Analysis (LTEA) Assay for Epidermal growth factor (EGF) using HepaRG (AID 2283489)
In short: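 HepaRG cells (~100,000/well, 48 h pre-culture) exposed in duplicate for 48 h in serum-free induction medium to 8 half-log concentrations up to 100 uM in 0.5% DMSO. EGF mRNA by qRT-PCR, normalized to ACTB/GAPDH/POLR2A; bidirectional fit versus DMSO.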

[10] = read-out: Early growth response protein 1 (EGR1) transcription factor, EGR1 (gene 1958); assay: LTEA_HepaRG_EGR1: Life Technologies and Expression Analysis (LTEA) Assay for Early growth response protein 1 (EGR1) transcription factor using HepaRG (AID 2283490)
In short: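 Differentiated HepaRG cells in serum-free induction medium exposed 48 hours, duplicate, to 8 half-log concentrations up to 100 uM in 0.5% DMSO. EGR1 mRNA measured by TaqMan qRT-PCR, normalized to ACTB, GAPDH, POLR2A; bidirectional fit versus DMSO.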

[11] = read-out: Ezrin (EZR), EZR (gene 7430); assay: LTEA_HepaRG_EZR: Life Technologies and Expression Analysis (LTEA) Assay for Ezrin (EZR) using HepaRG (AID 2283491)
In short: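 Gain or loss of EZR mRNA is scored relative to 0.5% DMSO in human HepaRG cultures treated 48 h with test chemicals in duplicate, eight half-log concentrations from 100 uM.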

[12] = read-out: Cytochrome P450 3A7 (Homo sapiens) (UniProt P24462); assay: LTEA_HepaRG_CYP3A7: Life Technologies and Expression Analysis (LTEA) Assay for CYP3A7 using HepaRG (AID 2283492)
In short: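 Differentiated HepaRG cells in serum-free induction medium exposed 48 h in duplicate to 8-point half-log series from 100 uM top in 0.5% DMSO. CYP3A7 mRNA by qRT-PCR, normalized to ACTB/GAPDH/POLR2A, bidirectional fit versus DMSO.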

[13] = read-out: CYP3A5 (gene 1577); assay: LTEA_HepaRG_CYP3A5: Life Technologies and Expression Analysis (LTEA) Assay for CYP3A5 using HepaRG (AID 2283493)
In short: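 Differentiated HepaRG cells in serum-free induction medium were dosed 48 h with test chemicals (8-point half-log series, top 100 uM, 0.5% DMSO, duplicate). CYP3A5 mRNA measured by qRT-PCR, normalized to ACTB, GAPDH, POLR2A; bidirectional fit versus DMSO.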

[14] = read-out: Fatty Acid-Binding Protein 1 (FABP1), FABP1 (gene 2168); assay: LTEA_HepaRG_FABP1: Life Technologies and Expression Analysis (LTEA) Assay for Fatty Acid-Binding Protein 1 (FABP1) using HepaRG (AID 2283494)
In short: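 Differentiated human HepaRG cells exposed 48 h in serum-free induction medium to eight half-log concentrations up to 100 uM (0.5% DMSO), duplicate. FABP1 mRNA by qRT-PCR, normalised to ACTB, GAPDH, POLR2A; bidirectional fitting against DMSO.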

[15] = read-out: Cytochrome P450 4A22 (Homo sapiens) (UniProt Q5TCH4); assay: LTEA_HepaRG_CYP4A22: Life Technologies and Expression Analysis (LTEA) Assay for Cytochrome P450 4A22 (CYP4A22) using HepaRG (AID 2283495)
In short: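 Differentiated HepaRG cells in serum-free induction medium exposed 48 h in duplicate to eight half-log concentrations up to 100 uM in 0.5% DMSO. CYP4A22 mRNA quantified by TaqMan qRT-PCR, normalized to ACTB, GAPDH and POLR2A; bidirectional fit versus DMSO.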

[16] = read-out: Cytochrome P450 7A1 (Homo sapiens) (UniProt P22680); assay: LTEA_HepaRG_CYP7A1: Life Technologies and Expression Analysis (LTEA) Assay for Cytochrome P450 7A1 (CYP7A1) using HepaRG (AID 2283496)
In short: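 Gene expression endpoint in human HepaRG liver cells treated for 48 h with test chemicals (up to 100 uM, 0.5% DMSO). Values come from bidirectional concentration-response fitting versus DMSO.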

[17] = read-out: Glutathione S-Transferase (GSTA2), GSTA2 (gene 2939); assay: LTEA_HepaRG_GSTA2: Life Technologies and Expression Analysis (LTEA) Assay for Glutathione S-Transferase (GSTA2) using HepaRG (AID 2283497)
In short: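 Differentiated human HepaRG cells were exposed in duplicate for 48 h in serum-free induction medium, 8 points from 100 uM top in half-log steps, 0.5% DMSO. GSTA2 mRNA was measured by TaqMan qRT-PCR, normalized to ACTB, GAPDH and POLR2A; bidirectional fit versus DMSO.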

[18] = read-out: Glutamate-cysteine ligase catalytic (GCLC), GCLC (gene 2729); assay: LTEA_HepaRG_GCLC: Life Technologies and Expression Analysis (LTEA) Assay for Glutamate-cysteine ligase catalytic (GCLC) using HepaRG (AID 2283498)
In short: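 Differentiated HepaRG cells exposed 48 h in serum-free induction medium, eight-point half-log series topping at 100 uM in 0.5% DMSO, duplicates. GCLC mRNA by qRT-PCR normalized to ACTB, GAPDH and POLR2A, fitted bidirectionally versus DMSO.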

[19] = read-out: growth arrest and DNA damage 45 (GADD45G), GADD45G (gene 10912); assay: LTEA_HepaRG_GADD45G: Life Technologies and Expression Analysis (LTEA) Assay for growth arrest and DNA damage 45 (GADD45G) using HepaRG (AID 2283499)
In short: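 Differentiated human HepaRG cells, 48 h post-plating, exposed 48 h in serum-free induction medium to 8 half-log concentrations (top 100 uM, 0.5% DMSO) in duplicate. GADD45G mRNA measured by Fluidigm TaqMan qRT-PCR, normalized to ACTB, GAPDH, POLR2A; bidirectional fit versus DMSO.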

[20] = read-out: Glutamate-cysteine ligase regulatory (GCLM), GCLM (gene 2730); assay: LTEA_HepaRG_GCLM: Life Technologies and Expression Analysis (LTEA) Assay for Glutamate-cysteine ligase regulatory (GCLM) using HepaRG (AID 2283500)
In short: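 Differentiated human HepaRG cells exposed 48 h in serum-free induction medium to 8-point half-log concentrations (top 100 uM, 0.5% DMSO), in duplicate. GCLM mRNA quantified by qRT-PCR, normalized to ACTB, GAPDH, POLR2A; bidirectional fitting versus DMSO.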

Measured: AC50

Sequence of Cytochrome P450 2C19 (Homo sapiens) (P33261 whole entry, looked up): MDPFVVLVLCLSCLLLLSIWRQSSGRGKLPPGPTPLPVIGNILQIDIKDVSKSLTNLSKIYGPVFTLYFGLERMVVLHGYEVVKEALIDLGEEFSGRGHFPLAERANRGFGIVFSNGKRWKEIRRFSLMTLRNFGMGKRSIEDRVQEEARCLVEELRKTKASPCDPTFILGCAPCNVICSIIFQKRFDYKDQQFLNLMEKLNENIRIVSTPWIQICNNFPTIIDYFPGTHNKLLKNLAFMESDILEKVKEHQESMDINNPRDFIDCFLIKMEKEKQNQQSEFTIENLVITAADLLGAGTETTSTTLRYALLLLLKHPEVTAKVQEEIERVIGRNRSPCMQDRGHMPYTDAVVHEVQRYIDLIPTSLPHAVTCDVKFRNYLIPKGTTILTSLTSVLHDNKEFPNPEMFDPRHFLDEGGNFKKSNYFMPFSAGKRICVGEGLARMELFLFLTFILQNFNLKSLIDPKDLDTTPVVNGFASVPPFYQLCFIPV
Sequence of Cytochrome P450 3A7 (Homo sapiens) (P24462 whole entry, looked up): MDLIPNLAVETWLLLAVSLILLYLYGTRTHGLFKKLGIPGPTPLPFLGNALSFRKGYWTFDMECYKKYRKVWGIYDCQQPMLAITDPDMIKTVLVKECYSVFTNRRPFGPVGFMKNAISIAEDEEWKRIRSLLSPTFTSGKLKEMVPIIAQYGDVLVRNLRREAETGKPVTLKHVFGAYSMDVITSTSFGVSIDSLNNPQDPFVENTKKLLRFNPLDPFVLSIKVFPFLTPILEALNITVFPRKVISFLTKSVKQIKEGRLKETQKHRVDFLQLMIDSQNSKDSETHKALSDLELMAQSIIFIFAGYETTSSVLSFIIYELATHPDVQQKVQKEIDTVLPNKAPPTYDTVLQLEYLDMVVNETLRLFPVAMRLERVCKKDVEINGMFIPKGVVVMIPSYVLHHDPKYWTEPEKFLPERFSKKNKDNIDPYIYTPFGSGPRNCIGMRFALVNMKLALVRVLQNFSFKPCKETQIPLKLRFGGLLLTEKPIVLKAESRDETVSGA
Sequence of Cytochrome P450 3A4 (Homo sapiens) (P08684 whole entry, looked up): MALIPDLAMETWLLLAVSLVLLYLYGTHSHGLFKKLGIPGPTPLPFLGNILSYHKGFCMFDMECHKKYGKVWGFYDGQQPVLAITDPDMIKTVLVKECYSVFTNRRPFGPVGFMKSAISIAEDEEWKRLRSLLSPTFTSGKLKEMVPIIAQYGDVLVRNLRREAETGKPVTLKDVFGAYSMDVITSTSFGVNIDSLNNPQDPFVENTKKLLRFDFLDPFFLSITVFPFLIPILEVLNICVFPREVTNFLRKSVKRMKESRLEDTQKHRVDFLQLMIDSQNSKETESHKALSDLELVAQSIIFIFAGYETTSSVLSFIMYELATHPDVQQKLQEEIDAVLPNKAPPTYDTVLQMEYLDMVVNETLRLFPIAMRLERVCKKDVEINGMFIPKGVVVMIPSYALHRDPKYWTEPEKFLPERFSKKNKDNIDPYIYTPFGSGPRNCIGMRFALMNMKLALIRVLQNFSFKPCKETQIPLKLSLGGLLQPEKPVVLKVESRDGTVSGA

CNC(=S)S
active: [1] 29.7 µM
inactive: all other assays above

CCCN(CCC)c1c([N+](=O)[O-])cc(S(N)(=O)=O)cc1[N+](=O)[O-]
inactive: [3] | [4] | [6] | [8] | [11] | [12] | [13] | [18] | [19] | [20]
active: [1] 11.1 µM and 11.9 µM and 10.7 µM | [2] 8.44 µM and 84.8 µM and 8.78 µM | [4] 95 µM and 82 µM | [5] 15.6 µM and 12.9 µM and 20.1 µM | [6] 93.5 µM and 15.8 µM | [7] 8.79 µM and 12.1 µM and 90.8 µM | [8] 93.7 µM and 67.7 µM | [10] 93.2 µM and 83.6 µM and 78.9 µM | [11] 95.9 µM and 78 µM | [12] 6.08 µM | [13] 93.8 µM and 50 µM | [14] 93.5 µM and 35.6 µM and 34.9 µM | [17] 91 µM and 68.4 µM and 83.1 µM | [18] 70.9 µM and 83.9 µM | [20] 92 µM

CC(C)Oc1cc(-n2nc(C(C)(C)C)oc2=O)c(Cl)cc1Cl
active: [1] 90.5 µM | [2] 1.44 µM | [3] 86.3 µM | [4] 82.3 µM | [5] 30.8 µM | [6] 45.6 µM | [7] 1.04 µM | [8] 77.7 µM | [14] 19.4 µM | [15] 50 µM | [16] 33.3 µM | [17] 80.8 µM | [18] 86.2 µM | [19] 77.8 µM | [20] 50 µM
inactive: [9] | [10] | [11] | [12] | [13]

CCCCNC(=O)n1c(NC(=O)OC)nc2ccccc21
inactive: all assays above
